In PubChem BioAssay AID1159580 (chemical genetic matrix, 2015):
“And” between values parts separate entries of the source, which are not always exact repeats. Identical values can stand only once. Screen size: about 5,500 compounds; about 2,000 (36%) were called active. About 18% were inconclusive and are not listed. Rule as the data show it: active = normalized growth mostly below about 0.91 (no sharp cut-off); inconclusive = no clear call, values can overlap the other calls; inactive = mostly above about 0.92. This is one part of the list.

Experiment: chemical genetic growth profiling, strain panel (AID 1159580);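 also: tested at 20 µM; growth read once vehicle control cultures reached saturation at 30 °C; 1 = growth at the plate median or of vehicle wells; lower values mean less growth of the strain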
Conditions: S. cerevisiae deletion strains, growth OD

Measured: normalized growth

CCN(CC)C(=S)SSC(=S)N(CC)CC
active: locus YAL013W, strain DEP1, active compounds read low 0.0629 and 0.897 | locus YAL021C, strain ccr4, active compounds read low 0.0672 | locus YAL026C, strain drs2, active compounds read low 0.0682 | locus YAL030W, strain snc1, active compounds read low 0.0564 | locus YAL040C, strain CLN3, active compounds read low 0.308 | locus YBL061C, strain skt5, active compounds read low 0.062 | locus YBR009C, strain hhf1, active compounds read low 0.0652 | locus YBR021W, strain FUR4, active compounds read low 0.0934 | locus YBR023C, strain chs3, active compounds read low 0.0638 | locus YBR171W, strain sec66, active compounds read low 0.0771 | locus YBR229C, strain ROT2, active compounds read low 0.426 | locus YBR231C, strain swc5, active compounds read low 0.0656 | locus YBR279W, strain paf1, active compounds read low 0.063 | locus YCL011C, strain gbp2, active compounds read low 0.0576 | locus YCL016C, strain dcc1, active compounds read low 0.065 | locus YCL029C, strain bik1, active compounds read low 0.135 | locus YCL061C, strain MRC1 (second series), active compounds read low 0.936 | locus YCL061C, strain MRC1, active compounds read low 0.0667 | locus YCL069W, strain vba3, active compounds read low 0.0629 | locus YCR088W, strain abp1, active compounds read low 0.062 | locus YDL005C, strain med2, active compounds read low 0.0753 | locus YDL035C, strain GPR1, active compounds read low 0.0484 | locus YDL040C, strain nat1, active compounds read low 0.0568 | locus YDL074C, strain BRE1, active compounds read low 0.0817 | locus YDL101C, strain DUN1, active compounds read low 0.068 | locus YDL134C, strain PPH21, active compounds read low 0.0516 | locus YDL185W, strain tfp1, active compounds read low 0.788 | locus YDL192W, strain arf1, active compounds read low 0.0621 | locus YDR001C, strain nth1, active compounds read low 0.0666 | locus YDR069C, strain doa4, active compounds read low 0.0647 | locus YDR101C, strain arx1, active compounds read low 0.101 | locus YDR137W, strain rgp1, active compounds read low 0.0968 | locus YDR150W, strain NUM1, active compounds read low 0.0605 | locus YDR159W, strain sac3, active compounds read low 0.0932 | locus YDR162C, strain NBP2, active compounds read low 0.0518 | locus YDR195W, strain ref2 0.121 | locus YDR297W, strain sur2, active compounds read low 0.0658 | locus YDR318W, strain mcm21, active compounds read low 0.0632 | locus YDR334W, strain swr1, active compounds read low 0.066 | locus YDR335W, strain msn5, active compounds read low 0.0613 | locus YDR388W, active compounds read low 0.0574 | locus YDR392W, strain spt3, active compounds read low 0.103 | locus YDR502C, strain sam2, active compounds read low 0.0592 | locus YEL003W, strain gim4, active compounds read low 0.0548 | locus YEL037C, strain rad23, active compounds read low 0.0581 | locus YEL061C, strain CIN8 (second series), active compounds read low 0.0638 | locus YEL061C, strain CIN8, active compounds read low 0.0531 | locus YER015W, strain faa2, active compounds read low 0.0589 | locus YER016W, strain bim1, active compounds read low 0.0621 | locus YER110C, active compounds read low 0.0748 | locus YER111C, strain swi4, active compounds read low 0.0842 | locus YER155C, strain BEM2 (second series), active compounds read low 0.092 | locus YER155C, strain BEM2, active compounds read low 0.0787 | locus YER167W, strain BCK2, active compounds read low 0.0526 | locus YFR010W, strain ubp6, active compounds read low 0.0704 | locus YGL078C, strain dbp3, active compounds read low 0.0558 | locus YGL086W, strain mad1, active compounds read low 0.0539 | locus YGL167C, strain pmr1, active compounds read low 0.0736 | locus YGL173C, strain kem1, active compounds read low 0.0686 | locus YGL227W, strain vid30, active compounds read low 0.0649 | locus YGL240W, strain doc1, active compounds read low 0.0818 | locus YGL248W, strain PDE1, active compounds read low 0.0479 | locus YGL253W, strain hxk2, active compounds read low 0.0556 | locus YGR078C, strain PAC10, active compounds read low 0.0528 | locus YGR135W, strain pre9, active compounds read low 0.0614 | locus YGR229C, strain SMI1, active compounds read low 0.0585 and 0.186 | locus YGR252W, strain gcn5, active compounds read low 0.111 | locus YHR013C, strain ard1, active compounds read low 0.114 | locus YHR027C, strain rpn1, active compounds read low 0.0617 | locus YHR030C, strain SLT2, active compounds read low 0.0521 and 0.114 | locus YHR079C, strain IRE1 (second series), active compounds read low 0.0828 | locus YHR079C, strain IRE1, active compounds read low 0.111 | locus YHR094C, strain hxt1, active compounds read low 0.0606 | locus YHR129C, strain ARP1, active compounds read low 0.0581 | locus YHR142W, strain chs7, active compounds read low 0.0762 | locus YHR200W, strain rpn10, active compounds read low 0.0631 | locus YIL066C, strain RNR3, active compounds read low 0.0508 | locus YIL073C, strain SPO22, active compounds read low 0.104 | locus YIL125W, strain kgd1, active compounds read low 0.0593 | locus YIR030C, strain dcg1, active compounds read low 0.0587 | locus YJL092W, strain hpr5, active compounds read low 0.0611 | locus YJL095W, strain BCK1 (second series), active compounds read low 0.0583 | locus YJL095W, strain BCK1, active compounds read low 0.0582 and 0.114 | locus YJL115W, strain asf1, active compounds read low 0.0765 | locus YJL129C, strain trk1, active compounds read low 0.0869 | locus YJL134W, strain LCB3, active compounds read low 0.0503 | locus YJL154C, strain vps35, active compounds read low 0.0608 | locus YJL164C, strain tpk1, active compounds read low 0.0649 | locus YJL166W, strain qcr8, active compounds read low 0.0615 | locus YJL168C, strain set2, active compounds read low 0.0602 | locus YJL187C, strain SWE1 (second series), active compounds read low 0.102 | locus YJL187C, strain SWE1, active compounds read low 0.0577 | locus YJR043C, strain POL32, active compounds read low 0.0598 | locus YJR066W, strain TOR1, active compounds read low 0.00329
inactive: locus YDR363W, strain ESC2, active compounds read low 0.997
